Measurements from PubChem BioAssay (NCI).
Several values for one entry are separate records, joined by “and”; a condition that tells them apart may be missing. Identical values can stand only once. This is part of a sample that, as a whole, favours compounds with a hit. Of some 79,000 tested, about 15% had one in any assay. No stated cut-off is given here; in the data, active means growth inhibition above about 70%; inactive means the rest.

Columns and labels:
[1] = NCI Yeast Anticancer Drug Screen. Data for the rad50 strain (AID 155);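 further: 0% = growth of vehicle-only cultures of the same strain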; conditions: S. cerevisiae rad50 strain growth inhibition, hits give high values; at 50.0 µM unless noted
Method in brief: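 DNA repair mutant yeast, compound exposure, growth read-out; inhibition is taken relative to vehicle.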

[2] = NCI Yeast Anticancer Drug Screen. Data for the mec2-1 strain (AID 157); conditions: S. cerevisiae mec2-1 strain, hits give high values; at 50.0 µM unless noted
Method in brief: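 Vehicle-treated cultures served as reference for growth inhibition of compound-exposed mec2-1 yeast.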

[3] = NCI Yeast Anticancer Drug Screen. Data for the sgs1 mgt1 strain (AID 161);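 further: 0% = growth of cultures given vehicle only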; conditions: S. cerevisiae sgs1 mgt1 strain, hits give high values; at 50.0 µM unless noted
Method in brief: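 Mutant yeast exposed to compound; growth scored against vehicle-only wells.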

[4] = NCI Yeast Anticancer Drug Screen. Data for the cln2 rad14 strain (AID 165);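 further: 0% = growth equal to vehicle treated cultures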; conditions: S. cerevisiae cln2 rad14 strain, hits give high values; at 50.0 µM unless noted
Method in brief: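 Each compound was tested on cln2 rad14 yeast. Inhibition of growth was calculated against vehicle-exposed controls.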

[5] = NCI Yeast Anticancer Drug Screen. Data for the bub3 strain (AID 167); conditions: S. cerevisiae bub3 mutant strain, hits give high values; at 50.0 µM unless noted
Method in brief: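 In this screen, a yeast mutant lacking normal mitotic checkpoint function is challenged with compound. Relative growth versus vehicle gives the inhibition value.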

[6] = NCI Yeast Anticancer Drug Screen. Data for the mlh1 rad18 strain (AID 175); conditions: S. cerevisiae mlh1 rad18 strain growth inhibition, hits give high values; at 50.0 µM unless noted
Method in brief: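 Vehicle-treated cultures served as the reference for growth inhibition in a yeast strain carrying DNA damage repair alterations exposed to each compound.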

Measured: growth inhibition

O=C(O)c1cc([N+](=O)[O-])cc([N+](=O)[O-])c1-c1ccccc1
inactive: [1] -10.4% | [2] -2.6% | [3] 6.2% | [4] -13.4% | [5] 44.6% | [6] -10%

Cc1cc(=O)n2nc(CSc3nnc(N)s3)sc2n1
inactive: [1] -0.7% | [2] 0.5% | [3] 7.35% | [4] 5.55% | [5] 10.5% | [6] 4.2%

O=C(c1ccccc1)C(C(Nc1ccccc1)c1ccccc1)N1CCOCC1 (stereo unspecified)
inactive: [1] 6.65% | [2] -5% | [3] -16% | [4] -47.3% | [5] 27.4% | [6] 22.6%

Cc1ccc(OCCC(=O)O)cc1
inactive: [1] 6.9% | [2] -6.15% | [3] -11.2% | [4] -63.5% | [5] -26.6% | [6] -1.65%

CC1CC(=O)CC(C)(C)N1 (stereo unspecified)
inactive: [1] -9.4% | [2] -9% | [3] 3.2% | [4] -2.4% | [5] 5.85% | [6] -7.25%

O=c1[nH]c(=O)c2cc(Cl)ccc2[nH]1
inactive: [1] 3.2% | [2] 6.75% | [3] -2.75% | [4] -37% | [5] 4.75% | [6] 0.65%

CCOC(=O)C(=CNc1ccc(OC)cc1[N+](=O)[O-])C(=O)OCC
inactive: [1] 11.7% | [2] 7.85% | [3] 11.6% | [4] 0.3% | [5] 11.3% | [6] 15.1%

O=C1CCC(=O)N1N1C(=O)CCC1=O
inactive: [1] -9.65% | [2] -24.2% | [3] -10.4% | [4] 7.05% | [5] -23.2% | [6] 3.35%

CC1NC(=O)OC12CCCCC2 (stereo unspecified)
inactive: [1] 16.4% | [2] -3.55% | [3] -2.95% | [4] -27.6% | [5] -7.5% | [6] -30.4%

CN(C)CCOC(=O)C1C2CC3OC(=O)C1C3C2 (stereo unspecified)
inactive: [1] -2.4% | [2] -13.6% | [3] 17.5% | [4] -5% | [5] 7.25% | [6] -19.4%

COc1c(Cl)cc(C(c2cc(Cl)c(OC)c(Cl)c2)C(Cl)(Cl)Cl)cc1Cl
inactive: [1] -11.7% | [2] -16.4% | [3] -13% | [4] -23.7% | [5] -3.95% | [6] 10.4%

CC#CC#C/C(=C/C=CC(=O)OC)SC
inactive: [1] 1.95% | [2] -18.9% | [3] 13.7% | [4] 12.3% | [5] 6.6% | [6] -38.2%

CCCCOC(=O)C1CN2C=CC=NC2=NC1(C(F)(F)F)C(F)(F)F (stereo unspecified)
inactive: [1] -16.1% | [2] 27% | [3] 6.6% | [4] 0.95% | [5] 3.35% | [6] -43.1%

O=c1oc(-c2ccc([N+](=O)[O-])cc2Cl)nc2ccccc12
inactive: [1] 13.2% | [2] 23.4% | [3] 31.1% | [4] 2% | [5] 38.6% | [6] 29.9%

CCNC(=O)c1ccccc1N=NN(C)C
inactive: [1] -1.15% | [2] 25.4% | [3] -0.65% | [4] 5.65% | [5] 5% | [6] 21.9%

O=c1cc(-c2ccccc2)[nH]c2c(F)ccc(F)c12
inactive: [1] -27.4% | [2] -46.5% | [3] -34.5% | [4] 11.3% | [5] -34.9% | [6] -18.9%

Brc1ccccc1C#Cc1ccccc1Br
inactive: [1] 0.7% | [2] -4.6% | [3] 16.3% | [4] -1.25% | [5] 10.1% | [6] 19.1%

C[N+]1(C2C=CCC(c3ccccc3)C2[N+](=O)[O-])CCCC1 (stereo unspecified)
inactive: [1] 27.2% | [2] 9.95% | [3] 35.5% | [4] 15.2% | [5] -3.6% | [6] 10.9%

COc1ccc(N=Nc2nc(N)c(C(N)=O)[nH]2)cc1
inactive: [1] -8.65% | [2] -7.55% | [3] -4.75% | [4] -28.5% | [5] 5.7% | [6] -16.6%

CC(O)C(C(=O)O)N(CC1(O)OCC(O)C(O)C1O)N=O (stereo unspecified)
inactive: [1] -4.5% | [2] -13.9% | [3] 11.3% | [4] 1.2% | [5] -2.65% | [6] -7.45%

CC(=O)OCC1OC(n2c(-c3ccc(C)cc3)cc(-c3ccco3)c(C#N)c2=O)C(OC(C)=O)C(OC(C)=O)C1OC(C)=O (stereo unspecified)
inactive: [1] 10.6% and -5.75% | [2] 10.6% and -5.75% | [3] 20.6% and 4.95% | [4] 13.5% and -16.8% | [5] 27.4% and -4.4% | [6] 14.4% and 9.7%

CCOC(=O)Nc1nc2ccccc2n1CN1CCCC1
inactive: [1] -4.7% | [2] -17.9% | [3] -11.3% | [4] 3.65% | [5] 22.4% | [6] 18.8%

CON1C(=O)C(c2ccccc2)c2ccccc21 (stereo unspecified)
inactive: [1] 58% | [2] 22.6% | [3] 47.8% | [4] 3.1% | [5] 10.7% | [6] 6.65%

CCC(CC)C(=O)OC1CCCCC1
inactive: [1] 9.9% | [2] 5.25% | [3] 13.8% | [4] -7.8% | [5] 4.8% | [6] 5.35%

N#Cc1ccc(OC(=O)Nc2ccc(F)cc2)cc1
inactive: [1] -4.1% | [2] -14.2% | [3] 12.2% | [4] 18.6% | [5] 10.7% | [6] 8.8%

CCCCCCC1(C)NC(=O)NC1=O (stereo unspecified)
inactive: [1] -20.2% | [2] -11.8% | [3] -2.15% | [4] -77.1% | [5] 6.3% | [6] -8.3%

O=C(COc1ccc(Cl)cc1)Nc1cc(Cl)c(Cl)cc1Cl
inactive: [1] -1.55% | [2] -7.2% | [3] 3.1% | [4] -17.7% | [5] 11.2% | [6] 1.3%

CC(N)C(=O)NO (stereo unspecified)
inactive: [1] -20.4% | [2] -24.6% | [3] -16.2% | [4] -40.6% | [5] 4.85% | [6] -36%

O=C(C(=C(I)I)c1ccccc1)c1ccccc1
inactive: [1] 7.7% | [2] -7.95% | [3] 25.1% | [4] -13.7% | [5] 13.6% | [6] -75.4%

CCN(CC)CCn1c2ccccc2c(=O)c2c(OC)ccc(OC)c21
inactive: [1] 54.4% | [2] 8.05% | [3] 15.8% | [4] 16.6% | [5] 16.8% | [6] 50.9%

CCC(C)(CC=C(C)C)c1ccncc1 (stereo unspecified)
inactive: [1] -6.7% | [2] 1.95% | [3] 3.1% | [4] -16.8% | [5] 9.6% | [6] -9.6%

O=C(C[n+]1csc2ccccc21)c1ccccc1
inactive: [1] 9% | [2] 15.3% | [3] 17.1% | [4] 20.4% | [5] 30.4% | [6] 3.8%

CC(CC(=O)c1ccccc1)[N+](=O)[O-] (stereo unspecified)
inactive: [1] -10.6% | [2] -6.35% | [3] -3.3% | [4] -12.6% | [5] -7.85% | [6] 15.8%

CCOC(=O)CN1C(=O)/C(=C2\SC(=S)N(CC(=O)OCC)C2=O)SC1=S
inactive: [1] 19.1% | [2] 9.95% | [3] 16.1% | [4] 7.7% | [5] -3.9% | [6] 9.4%

CCCCCCCCN(CCCCCCCC)CC(O)c1ccnc2c(Cl)cc(Cl)cc12 (stereo unspecified)
inactive: [1] 16.5% | [2] 15.2% | [3] 43.2% | [4] 5.7% | [5] 4.85% | [6] 33.3%

Cc1c(Cl)cccc1NC(=O)C(=O)c1c(O)c2ccc(O)cc2oc1=O
inactive: [1] 4.8% | [2] 1.25% | [3] -19.1% | [4] 3.45% | [5] -15.6% | [6] 5.35%

Cc1cc(C)c(-c2c(C)cc(C)c(C(=O)c3ccc([N+](=O)[O-])cc3)c2C)c(C)c1C(=O)c1ccc([N+](=O)[O-])cc1
inactive: [1] 25.7% | [2] 2.85% | [3] 11.8% | [4] 9.25% | [5] 3.2% | [6] 8.85%

CC1=N/C(=C\c2cccc([N+](=O)[O-])c2)C(=O)O1
inactive: [1] -6.9% | [2] -30.8% | [3] 5.1% | [4] 3.35% | [5] -10.7% | [6] 13.5%

COc1ccc(/C=C2\N=C3N(Cc4ccccc4)C=C(N)N3C2=O)cc1
inactive: [1] 2.65% | [2] -6.1% | [3] 15.8% | [4] -6.55% | [5] 17.8% | [6] 9.75%

O=[N+]([O-])c1ccc(N2N=NC(c3ccccc3)C2(c2ccccc2)N2CCOCC2)cc1 (stereo unspecified)
inactive: [1] 29.6% | [2] -0.9% | [3] 28.4% | [4] 16.7% | [5] 0.95% | [6] 14.6%

CCOC(=O)C/C(=N\NC(=O)c1ccccc1O)C(=O)OCC
inactive: [1] 5.8% | [2] 1.95% | [3] 5.85% | [4] 0.9% | [5] 3.3% | [6] 29.9%
